Where a name gives a salt, the structure may show the parent alone.
Tested on: Danio rerio larvae (5 dpf)
Assay: difference in activity during first hour vs DMSO (percentage points); higher = more activity than DMSO
Details: 10 µM; exposure time 6 h
Summary of the method: (§1)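 Wild-type zebrafish larvae at 5 dpf were kept in 96-well plates and exposed for 6 h to 100 µL egg water holding library compound at a final concentration of 10 µM. From 3 h into exposure, the plates were held at 28.5 ℃ and photographed every 6 s through a 3-h programme of moving lines and 100 ms, 400Hz tones. Each behaviour was scored by Z-LaP Tracker, a DeepLabCut model, and averaged over 48 larvae per compound. Every value gives the compound mean minus the vehicle control mean, in percentage points.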

Row | Structure (SMILES) | difference in activity during first hour
1 | CCc1c2c(nc3ccc(OC(=O)N4CCC(N5CCCCC5)CC4)cc13)-c1cc3c(c(=O)n1C2)COC(=O)[C@]3(O)CC [Irinotecan (hydrochloride hydrate)] | 0.361
2 | CN(C)CC[C@@H](c1ccc(Cl)cc1)c1ccccn1 [Dexchlorpheniramine (maleate)] | -18.8
3 | NS(=O)(=O)c1cc2c(cc1Cl)NCNS2(=O)=O [Hydrochlorothiazide] | 2.42
4 | CCc1cc2c(cc1N1CCC(N3CCOCC3)CC1)C(C)(C)c1[nH]c3cc(C#N)ccc3c1C2=O | 9.56
5 | CC(=O)OCC(=O)[C@@]1(OC(C)=O)[C@@H](C)C[C@H]2[C@@H]3C[C@H](F)C4=CC(=O)C=C[C@]4(C)[C@@]3(F)[C@@H](O)C[C@@]21C [Diflorasone Diacetate] | -4.84
6 | C[C@@H]1C[C@H]2[C@@H]3CCC4=CC(=O)C=C[C@]4(C)[C@@]3(F)[C@@H](O)C[C@]2(C)[C@@]1(O)C(=O)CO [Dexamethasone] | -6.96
7 | OC[C@H]1O[C@@H](O[C@@H]2[C@@H](CO)OC(O)(CO)[C@H]2O)[C@H](O)[C@@H](O)[C@H]1O (mixture of isomers) [Lactulose] | -2.1
8 | C[C@@H](CN1CC(=O)NC(=O)C1)N1CC(=O)NC(=O)C1 [Dexrazoxane] | -0.0194
9 | Nc1c(CC(=O)O)cccc1C(=O)c1ccc(Br)cc1 [Bromfenac (sodium salt)] | 7.18
10 | N=C(N)NCCCC[C@@H]1NC(=O)CCSSC[C@@H](C(N)=O)NC(=O)[C@@H]2CCCN2C(=O)[C@H](Cc2c[nH]c3ccccc23)NC(=O)[C@H](CC(=O)O)NC(=O)CNC1=O [Eptifibatide] | 5.64
11 | CC(C)c1nc(CN(C)C(=O)N[C@H](C(=O)N[C@@H](Cc2ccccc2)C[C@H](O)[C@H](Cc2ccccc2)NC(=O)OCc2cncs2)C(C)C)cs1 [Ritonavir] | 2.31
12 | COc1ccc(Cl)cc1C(=O)NCCc1ccc(S(=O)(=O)NC(=O)NC2CCCCC2)cc1 [Glyburide (potassium salt)] | 10.9
13 | O=C(NC1CCN(CCCCC2(C(=O)NCC(F)(F)F)c3ccccc3-c3ccccc32)CC1)c1ccccc1-c1ccc(C(F)(F)F)cc1 [Lomitapide] | -7.94
14 | CC(C)NCC(O)c1cc(O)cc(O)c1 (stereo unspecified) [Metaproterenol (hemisulfate)] | 26.4
15 | Cc1c(-c2ccccc2)oc2c(C(=O)OCCN3CCCCC3)cccc2c1=O [Flavoxate (hydrochloride)] | 13.3
16 | Cc1cccc(CN2CCN(C(c3ccccc3)c3ccc(Cl)cc3)CC2)c1 (stereo unspecified) [Meclizine (hydrochloride)] | 21.1
17 | O=c1[nH]c(=O)n([C@H]2C[C@H](O)[C@@H](CO)O2)cc1F [Floxuridine] | 5.28
18 | CON(C)Cc1ccc(O)c2c1C[C@H]1C[C@H]3[C@H](N(C)C)C(=O)C(C(N)=O)=C(O)[C@@]3(O)C(=O)C1=C2O | 7.53
19 | CCN(CC)CC(=O)Nc1c(C)cccc1C [Lidocaine] | 10.3
20 | CC(C)OC(=O)CCC/C=C\C[C@@H]1[C@@H](/C=C/C(F)(F)COc2ccccc2)[C@H](O)C[C@@H]1O [Tafluprost] | -16
21 | Nc1nc(=O)n([C@@H]2CS[C@H](CO)O2)cc1F [Emtricitabine] | 11.4
22 | CCCCCCCCc1ccc(CCC(N)(CO)CO)cc1 [Fingolimod] | -2.73
23 | Cc1cn([C@H]2C=C[C@@H](CO)O2)c(=O)[nH]c1=O [Stavudine] | -1.82
24 | Oc1ccc(C2CNCCc3c2cc(O)c(O)c3Cl)cc1 (stereo unspecified) [Fenoldopam (mesylate)] | 4.74
25 | CC1CNc2c(cccc2S(=O)(=O)N[C@@H](CCCNC(=N)N)C(=O)N2CC[C@@H](C)C[C@@H]2C(=O)O)C1 (stereo partly specified) [Argatroban] | 19.4
26 | CC(C)C(=O)Nc1ccc([N+](=O)[O-])c(C(F)(F)F)c1 [Flutamide] | -6.35
27 | NC(=O)N[C@@H](CCC(=O)O)C(=O)O [N-Carbamyl-L-Glutamic Acid] | 17.4
28 | CO/N=C(\C(=O)N[C@@H]1C(=O)N2C(C(=O)O)=C(COC(N)=O)CS[C@H]12)c1ccco1 [Cefuroxime (sodium salt)] | -6.92

Tested on: Danio rerio larvae (5 dpf)
Assay: difference in habituation to acoustic stimuli vs DMSO (percentage points); higher = more habituation than DMSO
Details: 10 µM; exposure time 6 h
Summary of the method: as §1

Row | Structure (SMILES) | difference in habituation to acoustic stimuli
29 | COc1ccccc1OCCNCC(O)COc1cccc2[nH]c3ccccc3c12 (stereo unspecified) [Carvedilol] | 0.913
30 | CC(=O)OCC(=O)[C@@]1(O)CC[C@H]2[C@@H]3CCC4=CC(=O)CC[C@]4(C)[C@@]3(F)[C@@H](O)C[C@@]21C [Fludrocortisone Acetate] | 0.633
31 | CC(=O)S[C@@H]1CC2=CC(=O)CC[C@]2(C)[C@H]2CC[C@@]3(C)[C@@H](CC[C@@]34CCC(=O)O4)[C@H]12 [Spironolactone] | -0.129
32 | COc1cc2c(cc1OC)CC(=O)N(CCCN(C)C[C@H]1Cc3cc(OC)c(OC)cc31)CC2 [Ivabradine (hydrochloride)] | -0.807
33 | Cc1ccc(Nc2nccc(N(C)c3ccc4c(C)n(C)nc4c3)n2)cc1S(N)(=O)=O [Pazopanib] | 0.185
34 | COC(=O)c1ccc2c(c1)NC(=O)/C2=C(\Nc1ccc(N(C)C(=O)CN2CCN(C)CC2)cc1)c1ccccc1 | 1.6
35 | C[C@@H](O)[C@@H]1NC(=O)[C@H](CCCCN)NC(=O)[C@@H](Cc2c[nH]c3ccccc23)NC(=O)[C@H](Cc2ccccc2)NC(=O)[C@@H](NC(=O)[C@H](N)Cc2ccccc2)CSSC[C@@H](C(=O)N[C@H](CO)[C@@H](C)O)NC1=O [Octreotide (acetate)] | -0.654
36 | CN1C(=O)CC(C)(c2ccccc2)C1=O (stereo unspecified) [Methsuximide] | 4.76
37 | CNC(=C[N+](=O)[O-])NCCSCc1ccc(CN(C)C)o1 [Ranitidine (hydrochloride)] | 0.164
38 | CC(=O)N[C@@H](CS)C(=O)O [N-acetyl-L-Cysteine] | -5.17
39 | CCc1c2c(nc3ccc(OC(=O)N4CCC(N5CCCCC5)CC4)cc13)-c1cc3c(c(=O)n1C2)COC(=O)[C@]3(O)CC [Irinotecan (hydrochloride hydrate)] | 2.44
40 | CN(C)CC[C@@H](c1ccc(Cl)cc1)c1ccccn1 [Dexchlorpheniramine (maleate)] | 1.79
41 | NS(=O)(=O)c1cc2c(cc1Cl)NCNS2(=O)=O [Hydrochlorothiazide] | 1.66
42 | CCc1cc2c(cc1N1CCC(N3CCOCC3)CC1)C(C)(C)c1[nH]c3cc(C#N)ccc3c1C2=O | 0.995
43 | CC(=O)OCC(=O)[C@@]1(OC(C)=O)[C@@H](C)C[C@H]2[C@@H]3C[C@H](F)C4=CC(=O)C=C[C@]4(C)[C@@]3(F)[C@@H](O)C[C@@]21C [Diflorasone Diacetate] | -1.12
44 | C[C@@H]1C[C@H]2[C@@H]3CCC4=CC(=O)C=C[C@]4(C)[C@@]3(F)[C@@H](O)C[C@]2(C)[C@@]1(O)C(=O)CO [Dexamethasone] | 0.952
45 | OC[C@H]1O[C@@H](O[C@@H]2[C@@H](CO)OC(O)(CO)[C@H]2O)[C@H](O)[C@@H](O)[C@H]1O (mixture of isomers) [Lactulose] | -4.39
46 | C[C@@H](CN1CC(=O)NC(=O)C1)N1CC(=O)NC(=O)C1 [Dexrazoxane] | 3.65
47 | Nc1c(CC(=O)O)cccc1C(=O)c1ccc(Br)cc1 [Bromfenac (sodium salt)] | -4.75

Row | Structure (SMILES) | difference in habituation to acoustic stimuli
48 | N=C(N)NCCCC[C@@H]1NC(=O)CCSSC[C@@H](C(N)=O)NC(=O)[C@@H]2CCCN2C(=O)[C@H](Cc2c[nH]c3ccccc23)NC(=O)[C@H](CC(=O)O)NC(=O)CNC1=O [Eptifibatide] | -3.64
49 | CC(C)c1nc(CN(C)C(=O)N[C@H](C(=O)N[C@@H](Cc2ccccc2)C[C@H](O)[C@H](Cc2ccccc2)NC(=O)OCc2cncs2)C(C)C)cs1 [Ritonavir] | 6.79
50 | COc1ccc(Cl)cc1C(=O)NCCc1ccc(S(=O)(=O)NC(=O)NC2CCCCC2)cc1 [Glyburide (potassium salt)] | -3.8
51 | O=C(NC1CCN(CCCCC2(C(=O)NCC(F)(F)F)c3ccccc3-c3ccccc32)CC1)c1ccccc1-c1ccc(C(F)(F)F)cc1 [Lomitapide] | -2.68
52 | CC(C)NCC(O)c1cc(O)cc(O)c1 (stereo unspecified) [Metaproterenol (hemisulfate)] | -8.48
53 | Cc1c(-c2ccccc2)oc2c(C(=O)OCCN3CCCCC3)cccc2c1=O [Flavoxate (hydrochloride)] | -3.99
54 | Cc1cccc(CN2CCN(C(c3ccccc3)c3ccc(Cl)cc3)CC2)c1 (stereo unspecified) [Meclizine (hydrochloride)] | -9.92
55 | O=c1[nH]c(=O)n([C@H]2C[C@H](O)[C@@H](CO)O2)cc1F [Floxuridine] | -3.55
56 | CON(C)Cc1ccc(O)c2c1C[C@H]1C[C@H]3[C@H](N(C)C)C(=O)C(C(N)=O)=C(O)[C@@]3(O)C(=O)C1=C2O | 4.95
57 | CCN(CC)CC(=O)Nc1c(C)cccc1C [Lidocaine] | -4.04
58 | CC(C)OC(=O)CCC/C=C\C[C@@H]1[C@@H](/C=C/C(F)(F)COc2ccccc2)[C@H](O)C[C@@H]1O [Tafluprost] | 12.5
59 | Nc1nc(=O)n([C@@H]2CS[C@H](CO)O2)cc1F [Emtricitabine] | 4.83
60 | CCCCCCCCc1ccc(CCC(N)(CO)CO)cc1 [Fingolimod] | -2
61 | Cc1cn([C@H]2C=C[C@@H](CO)O2)c(=O)[nH]c1=O [Stavudine] | 5.47
62 | Oc1ccc(C2CNCCc3c2cc(O)c(O)c3Cl)cc1 (stereo unspecified) [Fenoldopam (mesylate)] | -1.52
63 | CC1CNc2c(cccc2S(=O)(=O)N[C@@H](CCCNC(=N)N)C(=O)N2CC[C@@H](C)C[C@@H]2C(=O)O)C1 (stereo partly specified) [Argatroban] | -4.15
64 | CC(C)C(=O)Nc1ccc([N+](=O)[O-])c(C(F)(F)F)c1 [Flutamide] | -14.3
65 | NC(=O)N[C@@H](CCC(=O)O)C(=O)O [N-Carbamyl-L-Glutamic Acid] | 3.65
66 | CO/N=C(\C(=O)N[C@@H]1C(=O)N2C(C(=O)O)=C(COC(N)=O)CS[C@H]12)c1ccco1 [Cefuroxime (sodium salt)] | 2.43
